Assay [1] is described as follows: IUF_NPC2c_oligodendrocyte_migration_120hr: Leibniz Research Institute for Environmental Medicine (IUF) 120-hour Neural Progenitor Cell Migration Assay for Oligodendrocyte Migration (NPC2c) (AID 2284297).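 Also: O4-positive oligodendrocyte migration distance divided by radial glia migration distance.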 The essentials:
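Exposure runs 5 days from differentiation onset at 37C, seven concentrations plus solvent control, DMSO at most 0.1%, applied to primary hNPC spheres on laminin. After fixation, O4 immunostaining gives oligodendrocyte distance from the sphere core, relative to radial glia migration.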

Assay [2] can be described thus: IUF_NPC2a_radial_glia_migration_120hr: Leibniz Research Institute for Environmental Medicine (IUF) 120-hour Neural Progenitor Cell Migration Assay for Radial Glia Migration (NPC2a) (AID 2284298). The essentials: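 Migration distance in um, sphere core edge to migration-area edge, derived by nuclei-density algorithm from Hoechst images after 120 h compound exposure. Primary hNPC spheres differentiated on poly-D-lysine/laminin in N2 medium, 37C; medium half-replaced day 3.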

Assay [3] is described as follows: IUF_NPC2a_radial_glia_migration_72hr: Leibniz Research Institute for Environmental Medicine (IUF) 72-hour Neural Progenitor Cell Migration Assay for Radial Glia Migration (NPC2a) (AID 2284299). Put shortly:
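Readout: mean of four manual brightfield measurements of radial glia migration distance (um) at 72 h. hNPC spheres (0.3 mm) exposed to 7 compound concentrations plus solvent control on PDL/laminin, 37C, 5% CO2; activity fitted relative to DMSO.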

The nature of assay [4]: IUF_NPC2b_neuronal_migration_120hr: Leibniz Research Institute for Environmental Medicine (IUF) 120-hour Neural Progenitor Cell Migration Assay for Neuron Migration (NPC2b) (AID 2284300). The essentials: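 TUBB3-positive neurons are imaged after 120 h of differentiation, and their mean distance from the sphere edge is normalised to radial glia migration. Single 0.3 mm fetal hNPC spheres on poly-D-lysine/laminin received 7 compound concentrations, ≤0.1% DMSO, refreshed at day 3.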

A short description of assay [5]: IUF_NPC3_neuronal_differentiation_120hr: Leibniz Research Institute for Environmental Medicine (IUF) 120-hour Neuronal Differentiation Assay (NPC3) (AID 2284301). The essentials:
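Neuronal differentiation of primary human neural progenitors measured by high-content imaging: percent TUBB3+ of Hoechst+ nuclei within migrated area at 120 h, seven-point serial dilution plus solvent control, gain or loss relative to DMSO.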

The nature of assay [6]: IUF_NPC4_neurite_length_120hr: Leibniz Research Institute for Environmental Medicine (IUF) 120-hour Neuronal Morphology Assay for Neurite Length (NPC4) (AID 2284302). The essentials: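 Neurons from differentiating human fetal neural progenitor spheres are scored for average neurite length after five days of compound exposure. Fitting uses DMSO as negative control.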
Assay [7] can be described thus: IUF_NPC5_oligodendrocyte_differentiation_120hr: Leibniz Research Institute for Environmental Medicine (IUF) 120-hour Oligodendrocyte Differentiation Assay (NPC5) (AID 2284304; active = hit-call score of the fitted dose curve at least 0.9, where 1 is the maximum;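 also: primary human fetal neural progenitor spheres plated to migrate and differentiate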). The essentials: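 Oligodendrocyte differentiation scored as O4-positive cells, found by CNN image analysis, as percent of Hoechst-stained nuclei in the migration area. Scoring followed 5 days of exposure of plated hNPC neurospheres differentiating in DMEM/F12 N2 medium at 37C, with compound refreshed at day 3.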

A short description of assay [8]: IUF_NPC4_neurite_area_120hr: Leibniz Research Institute for Environmental Medicine (IUF) 120-hour Neuronal Morphology Assay for Neurite Area (NPC4) (AID 2284305; active = hit-call score of the fitted dose curve at least 0.9, where 1 is the maximum). Put shortly: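 Endpoint at 120 h: automated imaging of TUBB3/Hoechst-stained differentiating human neural progenitor spheres, neurite area per neuron from skeletonization. DMSO solvent control, not above 0.1%, set the baseline; medium was half-replaced on day 3.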

A short description of assay [9]: IUF_NPC2-5_cytotoxicity_72hr: Cytotoxicity Assessment at 72 hours in the Leibniz Research Institute for Environmental Medicine (IUF) Neural Progenitor Cell Migration and Differentiation Assay for Cytotoxicity (NPC2-5) (AID 2284306; active = hit-call score of the fitted dose curve at least 0.9, where 1 is the maximum;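 also: LDH release into supernatant measured by resorufin fluorescence marking membrane damage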). The essentials:
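Primary human neural progenitor spheres migrate and differentiate on laminin. Compound is present from the start of differentiation, with DMSO kept at or below 0.1%. At 72 h, supernatant LDH is quantified fluorometrically, with values fitted in the positive direction.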

Assay [10] can be described thus: IUF_NPC2-5_cytotoxicity_120hr: Cytotoxicity Assessment at 120 hours in the Leibniz Research Institute for Environmental Medicine (IUF) Neural Progenitor Cell Migration and Differentiation Assay (NPC2-5) (AID 2284307; active = hit-call score of the fitted dose curve at least 0.9, where 1 is the maximum;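 as to AC50: LDH released into supernatant as membrane damage marker via resorufin fluorescence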). Put shortly: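 Membrane-integrity loss measured as LDH activity in medium supernatant via resazurin-to-resorufin fluorescence after 120 h exposure. hNPC spheres from GW 16-19 fetal cortex differentiated on poly-D-lysine/laminin, 37C, medium half-refreshed day 3; seven concentrations, DMSO max 0.1%.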

Assay [11] is described as follows: IUF_NPC2-5_cell_number_120hr: Cell Number Assessment at 120 hours in the Leibniz Research Institute for Environmental Medicine (IUF) Neural Progenitor Cell Migration and Differentiation Assay (NPC2-5) (AID 2284308).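 Also: count of Hoechst-stained nuclei in migration zone around plated human neural progenitor spheres.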 Put shortly:
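Counting of all Hoechst-stained nuclei in the migration area at 120 h, versus DMSO control. Primary hNPC spheres differentiated on poly-D-lysine/laminin in N2 medium at 37C, dosed from day 0 (7 concentrations, DMSO ≤0.1%), half-refed day 3.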

Assay [12] in a line: IUF_NPC2-5_viability_120hr: Viability Assessment at 120 hours in the Leibniz Research Institute for Environmental Medicine (IUF) Neural Progenitor Cell Migration and Differentiation Assay (NPC2-5) (AID 2284312). Put shortly:
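Human fetal (GW 16-19) neural progenitor spheres of 0.3 mm were plated on poly-D-lysine/laminin in N2 differentiation medium and exposed from day 0 for 120 h, with half-medium refresh at day 3. Viability was read as alamar blue resazurin-to-resorufin fluorescence against DMSO.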

A short description of assay [13]: CCTE_Mundy_HCI_iCellGluta_NOG_NeuriteLength: CCTE's Neurite Outgrowth Assay in iCellGluta cells for Neurite Length, Mundy Lab (AID 2284318; active = hit-call score of the fitted dose curve at least 0.9, where 1 is the maximum). Put shortly:
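Automated high-content imaging of betaIII-tubulin (Alexa Fluor-488) and Hoechst-stained cells gave neurite length, normalized to the DMSO baseline.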

Read-out in another assay: CD69, CD69 (gene 969)
Put plainly: BSK_LPS_CD69: BioMAP Diversity Plus: LPS Assay for CD69 Biomarker Activity (AID 2284303). The following applies: primary human HUVEC with PBMC. Put shortly: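 CD69 surface levels were read by ELISA after 24 h chemical treatment of an LPS-stimulated HUVEC plus PBMC co-culture; positive-direction fit against DMSO vehicle.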

The next assay concerns IYD (gene 389434). As to the kind of experiment: CCTE_GLTED_hIYD: CCTE's human Iodotyrosine Deiodinase (xIYD) Inhibition Assay, Great Lakes Toxicology and Ecology Division (GLTED) Lab (AID 2284317; active = hit-call score of the fitted dose curve at least 0.9, where 1 is the maximum;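 also: cell-free human IYD enzyme made in baculovirus insect cells; iodide freed from monoiodotyrosine measured by cerium arsenite color change at 420 nm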). Put shortly: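 Cell-free; baculovirus/insect-cell hIYD + MIT substrate + chemical, 3 h. Dowex column cleanup, then Ce4+/As3+ Sandell-Kolthoff read at A420 nm. Triplicate plates; normalized to 3-nitro-L-tyrosine (positive) and DMSO/NaOH (solvent).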

Assay [14] can be described thus: CCTE_Deisenroth_5AR_NBTE_donor: CCTE's 5alpha-reductase NanoBRET Target Engagement Assay […], Deisenroth Lab (AID 2284319). As to conditions: actives raise or lower the signal. Put shortly: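 In this secondary endpoint, donor luminescence from SRD5A2-NanoLuc in transfected HEK293T flags artifacts. Test chemical (10 nM - 29.9 uM) is present five hours, tracer the last two; mock-tracer wells run plate-matched; data fitted bidirectionally against DMSO.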

Values joined by “and” are separate entries in the source; they are usually repeats but may differ in a detail not shown here. Equal entries are not always repeated. Results filed as inconclusive are left out. Where a structure was tested more than once in an assay, its records may differ in their call. Active and inactive are the calls of the source. The calls were made as follows, unless noted: active = hit-call score of the fitted dose curve at least 0.9, where 1 is the maximum; inactive = score below 0.9.

A word on the AC50: it is the concentration giving half of the maximal activity seen. In the case of `CC1(C)[C@H](C(=O)O[C@H](C#N)c2cccc(Oc3ccccc3)c2)[C@@H]1/C=C(\Cl)C(F)(F)F`, the molecule was classed as inactive in assay [1], in assay [2], in assay [3], in assay [4], in assay [5] and in [6]. In addition, the molecule was called inactive in assay [8], in assay [9], in assay [10], in assay [12] and in assay [13]. The AC50 in assay [7] is 0.983 µM (active); in assay [11] it was 0.586 µM (active).
Take `O=C(Cc1ccccc1)OCCc1ccccc1`: the result with CD69, CD69 (gene 969) was inactive.
Regarding `Nc1ccc(N)cc1`, in the assay on IYD (gene 389434), the result was inactive.
On to `CCCCCCCCCCCCOS(=O)(=O)O`, for which, in the assay with IYD (gene 389434), the AC50 was 62.8 µM (active) and 56.8 µM (active).
In the case of `Cc1ccccc1OP(=O)(Oc1ccccc1C)Oc1ccccc1C`, the molecule was called inactive in [1], in assay [3], in assay [4], in [5], in assay [6] and in assay [8]. In addition, the outcome in assay [9], in assay [11] and in assay [12] was inactive. Further, the AC50 is 10 µM (active) in [2], 6.47 µM (active) in assay [7] and 8.67 µM (active) in [13].
Consider `CNC(=O)CSP(=O)(OC)OC`, for which the molecule was classed as inactive in assay [1], in assay [2], in [3], in assay [4], in [5] and in [6]. In addition, the outcome in [8], in assay [9], in [10], in assay [11] and in [12] was inactive.
`CCOP(=S)(OCC)O/N=C(\C#N)c1ccccc1`: the molecule was called inactive in assay [14].
Take `O=C(CCl)Nc1ccccc1`: in the assay on IYD (gene 389434), the molecule was classed as inactive.
As to `Oc1cc(Cl)c(Cl)cc1Cl`, the call in the assay on IYD (gene 389434) was inactive.
With `O=C(Nc1ccc(Br)cc1)c1cc(Br)cc(Br)c1O`, in the assay on IYD (gene 389434), the AC50 was 118 µM (active) and 100 µM (active); the molecule was classed as inactive.
As for `OCCCCO`, the outcome in the assay with CD69, CD69 (gene 969) was inactive.
In the case of `CCOCn1c(-c2ccc(Cl)cc2)c(C#N)c(Br)c1C(F)(F)F`, the result in assay [1] and in assay [12] was inactive. Moreover, the AC50 in [2] was 63.4 µM (active); in [3], 36.6 µM (active); in assay [4] it was 35.4 µM (active); in assay [5] it was 5.42 µM (active); in [6], 14.4 µM (active); in assay [7] it was 5.56 µM (active). Besides, the concentration at half-maximal activity (AC50) in assay [8] is 13.4 µM (active); in assay [9] it was 50 µM (active); in assay [10], 41.7 µM (active); in assay [11], 84.8 µM (active); in assay [13], 14.1 µM (active).
Regarding `CCCCOC(=O)COC(=O)c1ccccc1C(=O)OCCCC`, the result with CD69, CD69 (gene 969) was inactive.
Take `CCC[CH2][Sn]([Cl])([Cl])[CH2]CCC`: the AC50 in assay [14] is 4.46 µM (active).
For `CC(C)[C@@H](Nc1ccc(C(F)(F)F)cc1Cl)C(=O)OC(C#N)c1cccc(Oc2ccccc2)c1` (stereo partly drawn), the molecule was classed as inactive in [1], in assay [2], in assay [3], in [4], in assay [6] and in assay [8]. Also, the result in assay [9], in [10], in assay [11], in assay [12] and in assay [13] was inactive. Further, the AC50 is 1.92 µM (active) in assay [5] and 3.8 µM (active) in assay [7].

For the origin of these results see PubChem BioAssay (EPA / NIEHS).
